Outcome and AC50 data for eight molecules are collected here from PubChem BioAssay (EPA / NIEHS).

Calls of active or inactive are those of the source. How the source made its calls: active means hit-call score of the fitted dose curve at least 0.9, where 1 is the maximum; inactive means score below 0.9.

Assay [1] is described as follows: APR_HepG2_CellLoss_72hr: Apredica 72-hour HepG2 Assay for Cell Loss (AID 2282915). To be noted: high-content imaging. In short, it runs like this:
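HepG2 cells exposed 72 h to compound at 0.39–200 uM (10 concentrations, duplicate) in 0.5% DMSO. Fixed with 3.7% formaldehyde and Hoechst 33342-stained. Imaged at 20x; nuclear count gives cell number, fitted bidirectionally versus DMSO.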

A short description of assay [2]: APR_HepG2_P-H2AX_72hr: Apredica 72-hour HepG2 Assay for H2AX Phosphorylation (AID 2282916).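 Further: phospho-histone H2A.x immunostain intensity per cell marking DNA damage.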 To be noted: imaging, actives raise or lower the signal. In outline:
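Following 72 hr treatment with 0.39–200 uM compound, HepG2 cells were formaldehyde-fixed, permeabilized and stained for phospho-H2A.x; signal was measured by high-content imaging and fitted bidirectionally against DMSO controls.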

Assay [3] can be described thus: APR_HepG2_MitoMembPot_72hr: Apredica 72-hour HepG2 Assay for Mitochondrial Membrane Potential (AID 2282917). To be noted: imaging, actives raise or lower the signal. In short, it runs like this: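 HepG2 cells dosed 72 hr with compound at 0.39–200 uM in duplicate, 0.5% v/v DMSO final. Mitochondria stained with 250 nM MitoTracker Red CMXRos for 30 min before formaldehyde fixation, imaged by high-content fluorescence; bidirectional fit versus DMSO.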

Assay [4] is described as follows: APR_HepG2_MitoticArrest_72hr: Apredica 72-hour HepG2 Assay for Mitotic Arrest (AID 2282918). To be noted: high-content imaging, actives raise or lower the signal. In outline: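 High-content imaging of fixed human HepG2 cells after 72 h compound exposure (0.39–200 uM, duplicates, 0.5% DMSO); mitotic arrest scored from phospho-histone H3 and nuclear Hoechst staining relative to DMSO.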

The nature of assay [5]: APR_HepG2_MicrotubuleCSK_72hr: Apredica 72-hour HepG2 Assay for Microtubule CSK Stabilty (AID 2282919). To be noted: HepG2 microtubule cytoskeleton, high-content imaging, actives raise or lower the signal. In short, it runs like this:
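HepG2 cells were exposed 72 hr to compound at 0.39–200 uM in duplicate (0.5% DMSO final), then fixed and permeabilized. Alpha-tubulin immunofluorescence was imaged by high-content microscopy, with bidirectional fitting against DMSO and taxol as positive control.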

Assay [6] can be described thus: APR_HepG2_P-H2AX_24hr: Apredica 24-hour HepG2 Assay for H2AX Phosphorylation (AID 2282920). To be noted: high-content imaging, actives raise or lower the signal. In outline:
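High-content imaging of phospho-histone H2A.x immunofluorescence, nuclei counterstained with Hoechst 33342, in fixed HepG2 cells. Compounds ran 0.39–200 uM in duplicate for 24 h, final DMSO 0.5%. Signal change fitted both directions against DMSO.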

The nature of assay [7]: APR_HepG2_StressKinase_72hr: Apredica 72-hour HepG2 Assay for Stress Kinase (AID 2282921). To be noted: HepG2 stress kinase (phospho-c-Jun) imaging, actives raise or lower the signal. In short, it runs like this:
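Fluorescence intensity of Cy3-tagged anti-phospho-c-Jun antibody, quantified per cell from Hoechst-defined nuclei across six images per well, served as the read-out following 72 h exposure (0.39–200 uM, 0.5% v/v DMSO).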

A short description of assay [8]: APR_HepG2_StressKinase_24hr: Apredica 24-hour HepG2 Assay for Stress Kinase (AID 2282922). To be noted: HepG2 stress kinase (phospho-c-Jun) imaging, actives raise or lower the signal. In outline:
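HepG2 cells exposed 24 h to 0.39–200 uM compound in duplicate (0.5% v/v DMSO final). Cells fixed in 3.7% formaldehyde, permeabilized and immunostained for phospho-c-Jun; read by high-content fluorescence imaging, fitted bidirectionally against DMSO.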

Assay [9] in a line: APR_HepG2_p53Act_72hr: Apredica 72-hour HepG2 Assay for p53 Activation (AID 2282923).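 Further: average cellular p53 protein immunofluorescence intensity in HepG2 cells.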 To be noted: high-content imaging, actives raise or lower the signal. In short, it runs like this: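 HepG2 monolayers receive test compounds in duplicate at ten concentrations (0.39 through 200 uM) for 72 hr. They are then formaldehyde-fixed, antibody-labelled for p53, Hoechst-stained and imaged, with activity fitted bidirectionally versus DMSO.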

Assay [10] in a line: APR_HepG2_MitoMass_72hr: Apredica 72-hour HepG2 Assay for Mitochondrial Mass (AID 2282924).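 Further: MitoTracker Red CMXRos stain intensity per cell imaged as mitochondrial mass.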 To be noted: high-content imaging, actives raise or lower the signal. In outline: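 HepG2 cells dosed 72 hr at 0.39–200 uM (0.5% DMSO), in duplicate. MitoTracker Red CMXRos 250 nM loaded 30 min before formaldehyde fixation; high-content fluorescence imaging, bidirectional fit versus DMSO.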

Assay [11] in a line: APR_HepG2_NuclearSize_72hr: Apredica 72-hour HepG2 Assay for Nuclear Size (AID 2282925). To be noted: high-content imaging, actives raise or lower the signal. In short, it runs like this:
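HepG2 cells dosed 72 h at 0.39–200 uM (10 concentrations, duplicate) in 0.5% v/v DMSO final. Fixed, Hoechst 33342-stained nuclei imaged; nuclear diameter measured by automated image analysis. Bidirectional fit versus DMSO.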

Assay [12] can be described thus: ATG_CRE_CIS: Attagene CIS-FACTORIAL HepG2 Assay for human cAMP Responsive Element (CRE) binding protein 3 (AID 2282926). To be noted: HepG2 CRE cis-reporter, Attagene multiplexed mRNA; actives raise or lower the signal. In outline: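 Multiplexed transcription-unit reporters transfected into HepG2; 24 h dosing; RT-PCR/capillary electrophoresis fluorescence read-out; bidirectional fit vs DMSO.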

The target of assay [13] is CCAAT/enhancer-binding protein beta (Homo sapiens) (UniProt P17676). As to the kind of experiment: ATG_C_EBP_CIS: Attagene CIS-FACTORIAL HepG2 Assay for human CCAAT/Enhancer Binding Protein (C/EBP) beta (AID 2282927). To be noted: HepG2 Attagene cis-factorial transcription factor reporter; actives raise or lower the signal. In short, it runs like this: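 HepG2 transiently transfected with multiplexed reporter units under cis-regulatory promoters reporting endogenous C/EBPb activity. After 24 h exposure, reporter mRNA assayed by RT-PCR, fluorescent labelling, HpaI digestion and capillary electrophoresis; bidirectional fitting versus DMSO.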

Assay [14] can be described thus: ATG_DR4_LXR_CIS: Attagene CIS-FACTORIAL HepG2 Assay for human Liver X Receptor (LXR), DR4 submotif (AID 2282929). To be noted: HepG2 Attagene DR4 cis-reporter, mRNA transcription; actives raise or lower the signal. In short, it runs like this: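 The endpoint is DR4-element-driven reporter transcripts after 24 h chemical exposure of transfected HepG2 cells. These were measured via RT-PCR and capillary electrophoresis, and gain or loss of signal was fitted relative to DMSO controls.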

The target of assay [15] is Aryl hydrocarbon receptor (Homo sapiens) (UniProt P35869). Description: ATG_Ahr_CIS: Attagene CIS-FACTORIAL HepG2 Assay for human Aryl Hydrocarbon Receptor (Ahr) (AID 2282930). To be noted: HepG2 AhR cis-factorial reporter transcription; actives raise or lower the signal. In outline: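 HepG2 cells transiently transfected with cis-element-driven multiplexed reporter units; endogenous AhR activity read as reporter mRNA 24 h after dosing, via RT-PCR, 6-FAM labelling, HpaI digestion and capillary electrophoresis. Bidirectional fit relative to DMSO.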

Assay [16] in a line: ATG_AP_1_CIS: Attagene CIS-FACTORIAL HepG2 Assay for human Activator Protein 1 (AP-1) (AID 2282931). To be noted: HepG2 Attagene cis-factorial AP-1 reporter mRNA; actives raise or lower the signal. In outline:
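Readout is reporter transcript level from endogenous transcription factor activity, quantified by RT-PCR with fluorescent primer extension and capillary electrophoresis. Transiently transfected HepG2 cells, 24 h exposure. Curves fitted both directions versus DMSO.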

A short description of assay [17]: ATG_BRE_CIS: Attagene CIS-FACTORIAL HepG2 Assay for human Bone Morphogenetic Protein (BMP) Response Element (BRE) (AID 2282933). To be noted: HepG2 BMP response element reporter, Attagene transcription factor profiling; actives raise or lower the signal. In short, it runs like this:
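After a 24 h chemical treatment, transiently transfected HepG2 cells were lysed for RNA; reporter transcripts were quantified by fluorescent RT-PCR and capillary electrophoresis, normalised to DMSO.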

Assay [18] has as its target Retinoic acid receptor alpha (Homo sapiens) (UniProt P10276). As to the kind of experiment: ATG_DR5_RAR_CIS: Attagene CIS-FACTORIAL HepG2 Assay for human Retinoic Acid Receptor Alpha (RARE), DR5 submotif (AID 2282934).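 Further: reporter responds to endogenous RAR alpha beta and gamma in HepG2 not RARA alone.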 To be noted: HepG2 Attagene cis-factorial RARE DR5 reporter, mRNA; actives raise or lower the signal. In short, it runs like this: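 HepG2 cells transiently transfected with multiplexed reporter units; DR5 cis-element drives reporter through endogenous transcription factors. After 24 h dosing, reporter mRNA quantified by RT-PCR, fluorescent labeling, HpaI digestion and capillary electrophoresis; bidirectional fitting versus DMSO.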

The nature of assay [19]: ATG_CMV_CIS: Attagene CIS-FACTORIAL HepG2 Assay for human CMV (Internal Marker) (AID 2282928).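 Further: endpoint acts as a background internal control marker rather than a target.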 To be noted: HepG2 CMV promoter reporter, transcription factor profiling; actives raise or lower the signal. In outline:
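CMV internal-marker background readout in transiently transfected HepG2 cells bearing cis-regulated reporter units. Reporter mRNA is measured 24 h after dosing by RT-PCR and capillary electrophoresis, with bidirectional fitting against DMSO.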

Assay [20] is described as follows: ATG_AP_2_CIS: Attagene CIS-FACTORIAL HepG2 Assay for human Activator Protein 2 (AP-2) (AID 2282932). To be noted: HepG2 AP-2 cis-reporter, Attagene transcription factor profiling; actives raise or lower the signal. In outline:
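Multiplexed mRNA reporter assay in HepG2: cis-regulated units report endogenous factor activity after 24 h treatment. Fluorescence from capillary electrophoresis of RT-PCR products gives the signal, with DMSO as baseline.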

Aryl hydrocarbon receptor (Homo sapiens), sequence (P35869 whole entry, looked up): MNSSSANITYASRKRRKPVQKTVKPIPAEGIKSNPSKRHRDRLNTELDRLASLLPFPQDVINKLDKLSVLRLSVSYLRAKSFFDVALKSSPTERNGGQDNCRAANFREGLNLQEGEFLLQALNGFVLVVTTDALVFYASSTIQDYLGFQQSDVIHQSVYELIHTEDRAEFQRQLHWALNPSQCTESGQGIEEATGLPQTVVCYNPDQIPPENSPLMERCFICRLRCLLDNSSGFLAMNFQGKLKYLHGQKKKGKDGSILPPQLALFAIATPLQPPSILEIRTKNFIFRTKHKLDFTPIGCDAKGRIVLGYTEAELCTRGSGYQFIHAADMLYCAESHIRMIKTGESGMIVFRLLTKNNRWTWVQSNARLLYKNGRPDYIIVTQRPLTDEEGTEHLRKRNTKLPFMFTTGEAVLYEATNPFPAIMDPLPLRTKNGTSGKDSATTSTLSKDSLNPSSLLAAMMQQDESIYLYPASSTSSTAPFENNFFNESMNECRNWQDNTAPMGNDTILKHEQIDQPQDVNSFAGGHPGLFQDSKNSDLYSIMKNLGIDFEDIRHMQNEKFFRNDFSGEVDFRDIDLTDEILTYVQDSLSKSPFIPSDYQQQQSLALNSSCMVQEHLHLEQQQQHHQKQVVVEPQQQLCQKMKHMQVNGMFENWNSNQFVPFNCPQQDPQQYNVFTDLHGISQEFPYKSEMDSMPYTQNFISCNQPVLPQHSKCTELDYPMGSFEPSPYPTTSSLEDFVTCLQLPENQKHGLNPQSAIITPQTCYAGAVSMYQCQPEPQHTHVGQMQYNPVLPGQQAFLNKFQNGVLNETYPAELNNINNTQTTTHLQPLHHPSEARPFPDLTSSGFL
CCAAT/enhancer-binding protein beta (Homo sapiens), sequence (P17676 whole entry, looked up): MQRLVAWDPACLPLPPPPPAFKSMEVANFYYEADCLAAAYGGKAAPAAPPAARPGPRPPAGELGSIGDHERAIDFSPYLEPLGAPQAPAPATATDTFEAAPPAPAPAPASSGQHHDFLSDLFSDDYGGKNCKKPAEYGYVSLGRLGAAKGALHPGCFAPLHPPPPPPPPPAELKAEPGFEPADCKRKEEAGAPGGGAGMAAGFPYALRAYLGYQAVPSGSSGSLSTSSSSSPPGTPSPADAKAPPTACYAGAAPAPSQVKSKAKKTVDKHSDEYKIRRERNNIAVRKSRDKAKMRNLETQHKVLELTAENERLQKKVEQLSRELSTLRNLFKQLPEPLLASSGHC
Retinoic acid receptor alpha (Homo sapiens), sequence (P10276 whole entry, looked up): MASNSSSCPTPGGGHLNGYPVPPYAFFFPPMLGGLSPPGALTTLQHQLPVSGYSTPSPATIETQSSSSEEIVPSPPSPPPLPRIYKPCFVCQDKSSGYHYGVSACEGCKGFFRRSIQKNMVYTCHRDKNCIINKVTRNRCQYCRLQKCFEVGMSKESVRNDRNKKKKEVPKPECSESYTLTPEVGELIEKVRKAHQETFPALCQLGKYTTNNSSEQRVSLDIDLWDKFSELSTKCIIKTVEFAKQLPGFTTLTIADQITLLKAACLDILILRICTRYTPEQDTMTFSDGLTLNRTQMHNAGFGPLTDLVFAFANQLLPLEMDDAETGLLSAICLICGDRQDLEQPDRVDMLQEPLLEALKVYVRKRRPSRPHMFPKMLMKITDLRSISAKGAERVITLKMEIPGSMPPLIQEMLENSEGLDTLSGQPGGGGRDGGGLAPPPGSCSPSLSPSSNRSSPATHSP

In the case of `CC(C)c1ccc(C(=O)N=C(N)N)cc1S(C)(=O)=O`, the call in assay [1], in assay [2], in assay [3], in [4], in assay [5] and in assay [6] was inactive. For the same molecule, the call in [7], in [8], in [9], in [10], in [11] and in assay [12] was inactive. Further, the result in [13], in assay [14], in assay [15], in assay [16] and in assay [17] was inactive.
Usually AC50 stands for the midpoint of the concentration-response curve, whichever way the signal moves. On to `CCCCCCCCCCCCCO`, for which the AC50 is 113 µM (active) in assay [1]; 108 µM (active) in assay [2]; 120 µM (active) in [3]; 104 µM (active) in [4]; 10.3 µM (active) in assay [12]; 34.3 µM (active) in assay [16]. The AC50 in assay [18] is 11.7 µM (active). For the same molecule, the outcome in [5], in assay [6], in assay [7], in assay [8], in [9] and in assay [10] was inactive. Further, the molecule was called inactive in [11], in [13], in assay [14] and in assay [15].
Consider `O=C(OCCCCCOC(=O)c1ccccc1)c1ccccc1`, for which the AC50 in assay [1] is 100 µM (active). Besides, the call in [2], in [3], in assay [4], in [5], in [6] and in [7] was inactive. Further, the call in assay [8], in [9], in assay [10], in assay [11], in [12] and in assay [13] was inactive. Moreover, the molecule was classed as inactive in assay [14], in assay [15], in [16] and in [17].
Consider `CC(=O)OCCOCCOCCOC(C)=O`, for which the outcome in assay [1], in assay [2], in [3], in [4], in [5] and in [6] was inactive. For the same molecule, the outcome in assay [7], in assay [8], in [9], in assay [10], in assay [12] and in assay [13] was inactive. Besides, the call in [19], in assay [14], in [15] and in assay [16] was inactive.
In the case of `C=CCc1ccc(O)c(OC)c1`, the molecule was called inactive in assay [1], in assay [2], in assay [4], in [5], in assay [6] and in [7]. Also, the result in assay [8], in assay [9], in assay [10], in [11], in assay [12] and in [13] was inactive. The molecule was called inactive in [14], in [15], in assay [16] and in [17]. In assay [3], the AC50 was 68.6 µM (active).
Regarding `CC(CO)OC(C)CO` (stereo not given) (tested in a mixture with another compound), the call in [1], in assay [2], in assay [3], in [4], in assay [5] and in assay [6] was inactive. Moreover, the result in [7], in assay [8], in assay [9], in [10], in assay [12] and in [13] was inactive. Also, the outcome in assay [19], in assay [14], in assay [15], in assay [16] and in [20] was inactive.
For `COc1cccc2c1C(=O)c1c(O)c3c(c(O)c1C2=O)C[C@@](O)(C(=O)CO)C[C@@H]3O[C@H]1C[C@H](N)[C@H](O)[C@H](C)O1`, the AC50 in assay [1] was 0.0653 µM (active); in [2] it was 1.48 µM (active); in assay [4], 1.37 µM (active); in assay [5], 0.7 µM (active); in assay [6], 3.17 µM (active); in [7], 17.6 µM (active). Besides, the AC50 was 8.8 µM (active) in [8]; 0.177 µM (active) in assay [9]; 36.6 µM (active) in assay [10]; 1.19 µM (active) in assay [19]; 0.957 µM (active) in [14]; 2.15 µM (active) in assay [16]. Also, in assay [20], the AC50 is 3.75 µM (active). Besides, the call in [3], in assay [12], in [13] and in [15] was inactive.
With `FC(F)(F)C(F)(F)C(F)(F)C(F)(F)C(F)(F)C(F)(F)CCI`, the molecule was classed as inactive in assay [1], in assay [2], in assay [3], in assay [4], in assay [5] and in [6]. Besides, the call in assay [7], in assay [8], in assay [9], in assay [10], in assay [11] and in assay [12] was inactive. In addition, the result in assay [13], in [14], in assay [16] and in [17] was inactive. Besides, in assay [15], the AC50 was 32.1 µM (active).
